Screen size: about 360,000 compounds; about 9,100 (2.5%) were called active. Roughly 4% stayed inconclusive and do not appear here. The sample holds actives, similar compounds and a random draw of the others, so the mix is not that of the screen. Values without a mark were called inactive. Rule as the data show it: active = max response below about -50%; inconclusive = no clear call, values can overlap the other calls; inactive = above that.
% is scaled to controls: 0 for no effect and ±100 for the full control effect.

Chain of D(3) dopamine receptor (Homo sapiens) (P35462 whole entry, looked up): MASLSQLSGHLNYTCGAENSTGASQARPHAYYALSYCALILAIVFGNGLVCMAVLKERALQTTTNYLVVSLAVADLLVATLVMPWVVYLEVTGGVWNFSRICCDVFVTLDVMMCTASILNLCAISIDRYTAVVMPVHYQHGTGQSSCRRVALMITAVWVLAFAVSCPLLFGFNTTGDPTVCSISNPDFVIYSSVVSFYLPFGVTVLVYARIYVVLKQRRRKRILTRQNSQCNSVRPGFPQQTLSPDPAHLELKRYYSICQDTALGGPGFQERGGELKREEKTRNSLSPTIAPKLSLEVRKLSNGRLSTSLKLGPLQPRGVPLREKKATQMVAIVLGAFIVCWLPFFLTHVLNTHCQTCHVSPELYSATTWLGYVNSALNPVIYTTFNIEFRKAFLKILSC

This test concerns the target D(3) dopamine receptor (Homo sapiens) (UniProt P35462). Description: qHTS of D3 Dopamine Receptor Antagonist: qHTS. Conditions: D3R cells, DiscoveRx beta-arrestin luminescence, antagonist mode; active compounds read low. Summed up:
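Cells plated overnight at 1500 cells/well, then exposed to library compounds with dopamine controls for 90 minutes at 37 degrees C. DiscoveRx reagent added for 30–60 minutes at room temperature; luminescence read, quantitative HTS format.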
(qHTS replaces the single test concentration by a dilution series.)
With `OC(c1ccccc1)c1nc(-c2cnc3ccccc3c2)cs1` (stereo not given), the max response, negative = inhibition was 4.32%.

As for `COc1cccc2c1C(=O)c1c(O)c3c(c(O)c1C2=O)CC(O)(C(C)=NNC(=O)c1ccc(Cl)c(Cl)c1)CC3OC1CC(N)C(O)C(C)O1` (stereo not given), the max response, negative = inhibition was -50.5% (active).

For `Cc1cccc(N(CC(=O)N2CCCC2)S(C)(=O)=O)c1C`, the max response, negative = inhibition is -2.72%.

In the case of `CCOC(=O)N1CCN(S(=O)(=O)c2ccc(C(=O)Nc3ccc(F)cc3F)cc2)CC1`, the max response, negative = inhibition was -76.7% (active).

For `CSc1ccc(CN2CCC2(C)C(=O)NCc2ccccc2Br)cc1` (stereo not given), the max response, negative = inhibition was 33.4%.

Regarding `CCCCN1C[C@H](c2ccc(Br)cc2)[C@@H](CC(=O)Nc2ccc(Br)cc2)C1=O`, the max response, negative = inhibition is 24.8%.

In the case of `O=C(c1ccccc1Oc1ccccc1)N1CCN(c2ccc(F)cc2)CC1`, the max response, negative = inhibition is 11.3%.

For `CCCCC(=O)N(C)c1c(CC)nc2c(OCc3ccc(S(C)(=O)=O)cc3)cccn12`, the max response, negative = inhibition is 0%.

In the case of `COc1ccc(S(=O)(=O)N2CCN(CC(=O)N3CCNC3=O)CC2)cc1OC`, the max response, negative = inhibition is 3.73%.

`Cc1nccn1-c1ccc(NC(=O)[C@H]2O[C@@H](n3cnc4c(N)ncnc43)[C@H](O)[C@@H]2O)cc1`: the max response, negative = inhibition was 9.64%.

Regarding `Cc1cc(OC(C)C(=O)NC2CC(C)(C)NC(C)(C)C2)c2c(C)cc(=O)oc2c1` (stereo not given), the max response, negative = inhibition was 7.98%.

Turning to `CC(OC(=O)c1ccc(NC(=O)CC#N)cc1)C(=O)Nc1ccc(S(=O)(=O)N2CCCC2)cc1` (stereo not given), the max response, negative = inhibition was 2.56%.

Consider `COc1ccc(OC)c(NC(=O)CCN2CCC(C)CC2)c1`, for which the max response, negative = inhibition was -50.8% (active).

For the molecule `COc1ccccc1NC(=O)C(CC(=O)O)Cc1cc(C)cc(C)c1` (stereo not given), the max response, negative = inhibition is -7.58%.

As for `c1ccc(CNCc2ccc(CNCc3ccccc3)cc2)cc1`, the max response, negative = inhibition is -21.6%.

Turning to `CCC(C(=O)NCc1ccccc1)n1c(Cc2cc(F)cc(F)c2)nc2ccccc21` (stereo not given), the max response, negative = inhibition is 1.57%.

Take `COc1ccc(OC)c(NC(=O)c2cc(-c3cc(F)ccc3OCC3CCCO3)n[nH]2)c1` (stereo not given): the max response, negative = inhibition was 8.86%.

In the case of `CCCNC(=O)C1(C)CCN(C(=O)c2ccccc2OC(F)(F)F)C1` (stereo not given), the max response, negative = inhibition is 7.72%.

Consider `CC(=O)N/C(=C\c1ccccc1)C(=O)OC(C)C(=O)N(C)c1ccccc1` (stereo not given), for which the max response, negative = inhibition was -13.3%.

`CCCS(=O)(=O)NC(=O)C1(C)CCCN(C(=O)c2ccnc(Cl)c2)C1` (stereo not given): the max response, negative = inhibition was -5.74%.

Take `NS(=O)(=O)c1ccc(CNC(=O)c2cc(S(=O)(=O)N3CCOCC3)ccc2N2CCCC2)cc1`: the max response, negative = inhibition was 0%.

Turning to `CC(C)N1C(=O)c2ccccc2NC(=O)C1C(=O)NCc1cccs1` (stereo not given), the max response, negative = inhibition is -19.3%.

As to `CCOC(=O)N1CCN(C(=O)C[C@@H]2C[C@@]3(C(=O)OC)CCCCC=C3N(CCC3=CCCCC3)C2=O)CC1`, the max response, negative = inhibition is 18.8%.

Take `CS(=O)(=O)/C(C#N)=C/c1cccn1S(=O)(=O)c1ccc([N+](=O)[O-])cc1`: the max response, negative = inhibition is -13.9%.

Consider `COc1ccccc1-c1sc2ccccc2c1-c1ccc(Br)nc1`, for which the max response, negative = inhibition was -14.1%.

In the case of `CCc1cc(-c2nnn(CCC3COCCO3)c2CC)ccc1-c1cn(Cc2ccc3ccccc3c2)nn1` (stereo not given), the max response, negative = inhibition is -10.8%.

Take `CC1(C(=O)Nc2cccc3cccnc23)CCN1C(=O)CCC1CCCC1` (stereo not given): the max response, negative = inhibition is 0%.

As to `COc1ccccc1/C=C/CN1CCC(CO)(Cc2ccccc2)CC1`, the max response, negative = inhibition was -76.1% (active).

Turning to `CC(C)(C)c1ccc(C(=O)N2CCC(C(=O)N3CCCCC3)CC2)cc1`, the max response, negative = inhibition was 7.98%.

For `COc1cc2c(cc1O)C(SC)=NC(C)(C)C2`, the max response, negative = inhibition was -89.4% (active).

For the molecule `O=S1(=O)C[C@@H](N2CCN(CCO)CC2)[C@H](COCc2ccccc2)N1`, the max response, negative = inhibition is 1.72%.

Take `OC(COCC1COc2ccccc2O1)CN1CCN(c2ccc(F)cc2)CC1` (stereo not given): the max response, negative = inhibition was -58.5% (active).

For the molecule `Cc1cc(O)ccc1-c1cc(C(=O)NCc2cc(C(F)(F)F)cc(C(F)(F)F)c2)[nH]n1`, the max response, negative = inhibition is -17.9%.

For `CC1(C2CC2)NC(=O)N(CC(=O)N2CCN(c3ccccc3F)CC2)C1=O` (stereo not given), the max response, negative = inhibition was -14.5%.

As to `C[C@@H]1CN([C@H](C)CO)S(=O)(=O)c2ccc(C#CC3CCCCC3)cc2O[C@H]1CN(C)C(=O)Cc1ccncc1`, the max response, negative = inhibition is -18.9%.

As for `N#C/C(=C(/O)Cc1cccc2ccccc12)c1nc2ccccc2s1`, the max response, negative = inhibition is -26.8%.

`Cc1ccc(C)c(C(O)c2ncc(-c3cccc4ccccc34)[nH]2)c1` (stereo not given): the max response, negative = inhibition is -3.53%.

Regarding `O=C(c1cc(C2CCCCN2S(=O)(=O)c2ccccc2)on1)N1CCOCC1` (stereo not given), the max response, negative = inhibition is 44.2%.

With `O=C(NC(=S)N1CCc2ccccc21)c1ccco1`, the max response, negative = inhibition is -1.16%.

As to `O=C(NCc1ccco1)c1cccc(-c2ccc3nncn3c2)c1`, the max response, negative = inhibition was -9.17%.

Consider `COc1ccc(C(CNC(=O)c2cccc(NS(=O)(=O)c3ccc(C)c(F)c3)c2)N2CCCC2)cc1` (stereo not given), for which the max response, negative = inhibition is -55.7% (active).

As for `CC(=O)N1CCN(CC(c2ccccc2)c2ccccc2)CC1`, the max response, negative = inhibition was 18.7%.

As to `CC(C)Oc1ccc(CN2CCC2(C)C(=O)NCc2ccc(C(F)(F)F)cc2)cc1` (stereo not given), the max response, negative = inhibition was 30.5%.

`C/C(=N\NC(=O)c1ccc(C)cc1)C1C(=O)c2ccccc2C1=O`: the max response, negative = inhibition is -89.4% (active).

As to `COc1ccc(NC(=O)NC2CC3CCCC(C2)N3Cc2ccccc2)cc1` (stereo not given), the max response, negative = inhibition is -65.9% (active).

`Cc1ccc(S(=O)(=O)C(C#N)c2nc3ccccc3nc2N2CCCC2)cc1C` (stereo not given): the max response, negative = inhibition is 17.6%.

`CCOc1ccc(CCN2C(=O)c3cccnc3C2=O)cc1OCC`: the max response, negative = inhibition was -22%.

For the molecule `Cc1cccc(C(=O)OCC(=O)Nc2sccc2C(N)=O)c1C`, the max response, negative = inhibition was 12.4%.

As for `CN(c1ccc(C(=O)N2CCc3ccccc3C2)cc1)S(C)(=O)=O`, the max response, negative = inhibition is 30.4%.

`C#CCOCCOCCOCCNc1nc(N2CCN(C(=O)CCCCCCCCCCNC(=O)[C@H]([C@@H](C)CC)n3cc(CCCCN=C(N)N)nn3)CC2)nc(N2CCN(C(=O)CCCCCCCCCCNC(=O)[C@H](CO)n3cc(CCCSC)nn3)CC2)n1`: the max response, negative = inhibition was -60.9% (active).

For `CC(=O)Nc1sc2c(c1C(c1cccc(F)c1)N1CCN(CCO)CC1)CCCC2` (stereo not given), the max response, negative = inhibition is -60.6% (active).

Consider `N#Cc1ccc(-c2ccc3nccn3c2)cc1`, for which the max response, negative = inhibition was 21.2%.

On to `CCN(CCN(C)C)C(=O)c1ccc2nc(C)c(N(C)C(=O)CCc3ccccc3)n2c1`, for which the max response, negative = inhibition is 14.8%.

`O=C(CSc1ncn[nH]1)Nc1ccc(Br)cc1Br`: the max response, negative = inhibition was -17.2%.

Turning to `COc1ccc(C(O)C(O)(C(=O)OC(C)C)c2ccc(C)cc2)cc1` (stereo not given), the max response, negative = inhibition is -17.4%.

The values above are taken from PubChem BioAssay AID652054 (National Center for Advancing Translational Sciences (NCATS), 2013).
